The results in this text go back to PubChem BioAssay (EPA / NIEHS).

The structures appear in SMILES notation. Active and inactive are the calls of the source. Rule for the calls: active = hit-call score of the fitted dose curve at least 0.9, where 1 is the maximum; inactive = score below 0.9.

The assay is described as follows: CCTE_Mundy_HCI_hNP1_Casp3_7: CCTE's Caspase-Glo 3/7 Assay in human neuroprogenitor cells for Apoptosis, Mundy Lab (AID 2284240). As to the method: CCTE_Mundy_HCI_hNP1_Casp3_7 is a multiplexed, cell-based-readout assay that uses neural stem cells derived from a neuroepithelial cell lineage of WA09 embryonic cells with measurements taken at […] after chemical dosing in a microplate: 96-well plate.CCTE_Mundy_HCI_hNP1_Casp3_7 is one component of the CCTE_Mundy_HCI_hNP1_Casp3_7 assay. It measures apoptosis related to caspase activation using Luminescent Reporter.Data from the assay component CCTE_Mundy_HCI_hNP1_Casp3_7 was analyzed at the endpoint CCTE_Mundy_HCI_hNP1_Casp3_7_gain in the positive analysis fitting direction relative to DMSO as the negative control and baseline of activity. Using a type of viability reporter, gain -of-signal activity can be used to understand viability effects.
Human neural progenitor cells (hNP1) were obtained as cryopreserved cells from ArunA Biomedical, Athens Georgia. Cells are plated on pre-coated poly-L-ornithine/laminin clear bottom and opaque 96 well plates (day 0). Plates are placed in a 37 °C, 5% CO2 incubator for 40 to 44 hours at which time plates are removed from the incubator and 10 uL of a freshly made chemical solution is added to each well. Apoptosis was measured based on detection of activated caspase-3/7 using the Caspase-Glo 3/7 assay kit (Promega). Twenty-four hours after chemical treatment, 50ul of Caspase-Glo 3/7 assay buffer was added to each well and the plate incubated for 30min at room temperature. Luminescence was then recorded in each well using a FLUOstar Optima plate reader.
As to `O=C(O)CCC(F)(F)C(F)(F)C(F)(F)F`, the molecule was called inactive.
For `O=C(F)C1(F)C(F)(F)C(F)(F)C(F)(F)C(F)(F)C1(F)F` the value was “inactive”; for `NC(O)(C(F)(F)F)C(F)(F)F`, “inactive”; for `NC(=O)C(F)(F)C(F)(F)C(F)(F)C(F)(F)C(F)(F)C(F)(F)C(F)(F)F`, “inactive”.
For `O=C(O)C(F)(F)C(F)(F)C(F)(F)OC(F)(F)F` the value was “inactive”; for `CCN(CCO)S(=O)(=O)C(F)(F)C(F)(F)C(F)(F)C(F)(F)C(F)(F)C(F)(F)C(F)(F)C(F)(F)F`, “inactive”.
For `O=C(O)C(F)(F)C(F)(F)C(F)(F)OC(F)(C(F)(F)F)C(F)(F)F` the value was “inactive”; for `O=S(=O)(O)CCC(F)(F)C(F)(F)C(F)(F)C(F)(F)C(F)(F)C(F)(F)C(F)(F)C(F)(F)F`, “inactive”; for `C=CC(=O)OCC(F)(F)C(F)(F)C(F)(F)COC(=O)C=C`, “inactive”.
`NC(=O)C(F)(F)C(F)(F)C(F)(F)C(F)(F)C(N)=O`: the outcome was inactive.
For `OCCCCC(F)(F)C(F)(F)C(F)(F)C(F)(F)F` the value was “inactive”; for `O=C(O)CCC(F)(F)C(F)(F)C(F)(F)C(F)(F)C(F)(F)C(F)(F)C(F)(F)F`, “inactive”.
On to `OCCCC(F)(F)C(F)(F)C(F)(F)C(F)(F)C(F)(F)C(F)(F)C(F)(F)C(F)(F)F`, for which the result was inactive.
